Assay results: PubChem BioAssay (NCATS)
“And” between values parts separate entries of the source, which are not always exact repeats. Identical values can stand only once. Results filed as inconclusive are left out. The source made the active and inactive calls. The call rests on the fitted dose curve; in most records, active means well fitted curve in the direction sought with a large enough effect; inconclusive means small, poorly fitted or top-dose-only effect, or another doubt; inactive means no such curve, though single readings can be large; an effect the other way counts as inactive or inconclusive.

Columns and labels:
[1] = Viability qHTS for spleen associated tyrosine kinase inhibitor (SYKi) drug resistant MV4-11 cells (AID 1963824); settings: SYKi-resistant MV4-11 viability, CellTiter-Glo, 72 h; series mostly up to 45 µM; further: nearly all actives have a fitted effect of over 35% in size; further: potency means the concentration at half of the fitted maximal effect
Summary of the method: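 SYK inhibitor-resistant MV4-11 AML cells, 500 per well, added to predispensed compounds and incubated 72 hr at 37 C, 5% CO2. Viability measured by CellTiter-Glo luminescence after 10 min at room temperature.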

[2] = Quantitative highthroughput screen to assess conditional lethalithy of NOMO1 cells grown in RPMI1640 with untreated serum (RPMI+s) (AID 1963876); settings: NOMO1 AML cells in RPMI+serum, CellTiter-Glo viability, 48 h; series mostly up to 45.8 µM; further: nearly all actives have a fitted effect of over 35% in size; further: potency means the concentration at half of the fitted maximal effect;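 on Viability: 100% = DMSO wells and 0% = empty wells without cells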
Summary of the method: (§1)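 Each medium arm—HPLM with 10% dialyzed FBS, or RPMI1640 with 5 mM glucose and 10% untreated or dialyzed FBS—was screened against an 11-point, 3-fold compound titration for 48 h at 37 °C, with CellTiter-Glo luminescence as endpoint.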

[3] = Quantitative highthroughput screen to assess conditional lethalithy of NOMO1 cells grown in RPMI1640 with dialyzed fetal bovine serum (RPMI+ds) (AID 1963877); settings: NOMO1 in RPMI+dialyzed FBS viability, ATP luminescence, 48 h; series mostly up to 45.8 µM; further: nearly all actives have a fitted effect of over 30% in size; further: potency means the concentration at half of the fitted maximal effect;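 on Viability: 100% = DMSO control wells and 0% = empty wells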
Summary of the method: as §1

[4] = Quantitative highthroughput screen to assess conditional lethalithy of P12 Ichikawa cells grown in RPMI1640 with dialyzed fetal bovine serum (RPMI+ds) (AID 1963880); settings: ATP luminescence, 48 h; Potency: P12-Ichikawa viability; series mostly up to 45.8 µM; further: nearly all actives have a fitted effect of over 35% in size; further: potency means the concentration at half of the fitted maximal effect;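 on Viability: 100% = DMSO wells and 0% = empty wells on each plate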
Summary of the method: as §1

[5] = Quantitative highthroughput screen to assess conditional lethalithy of P12 Ichikawa cells grown in RPMI1640 with untreated serum (RPMI+s) (AID 1963881); settings: ATP luminescence, 48 h; Potency: viability; series mostly up to 45.8 µM;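 further: 100% = DMSO wells and 0% = empty wells without cells; nearly all actives have a fitted effect of over 35% in size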
Summary of the method: as §1

[6] = Quantitative highthroughput screen to assess conditional lethalithy of SEM cells grown in Human Plasma-Like Medium with dialyzed fetal bovine serum (HPLM+ds) (AID 1963882); settings: SEM B-ALL cells in HPLM+ds, CellTiter-Glo viability, 48 h; series mostly up to 45.8 µM; further: nearly all actives have a fitted effect of over 35% in size; further: potency means the concentration at half of the fitted maximal effect
Summary of the method: as §1

[7] = Quantitative highthroughput screen to assess conditional lethalithy of SEM cells grown in RPMI1640 with unreated serum (RPMI+s) (AID 1963883); settings: SEM B-ALL cells, CellTiter-Glo viability, 48 h; series mostly up to 45.8 µM; further: nearly all actives have a fitted effect of over 35% in size; further: potency means the concentration at half of the fitted maximal effect;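 on Viability: 100% = DMSO wells and 0% = empty wells without cells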
Summary of the method: as §1

[8] = Cellular viability qHTS for adrenocortical cancer (ACC) cell line SW-13 (AID 1963989); settings: SW-13 ACC cells viability, CellTiter-Glo, 48 h; activity (max response): stronger effect = lower value; further: nearly all actives have a fitted effect of over 65% in size; further: potency means the concentration at half of the fitted maximal effect;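 on activity (max response): cells grown in serum-free medium with ITS supplement; on the % scale 0 is the no-effect control and ±100 the full control effect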
Summary of the method: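 IC50 and maximal-response values come from four-parameter logistic fits of titration data. SW-13 cells in serum-free medium received compounds (up to 46 uM final) for 48 h before CellTiter-Glo luminescence.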

[9] = Quantitative highthroughput screen to assess conditional lethalithy of NOMO1 cells grown in Human Plasma-Like Medium with dialyzed fetal bovine serum (HPLM+ds) (AID 1963878); settings: NOMO1 AML cells in HPLM+ds, CellTiter-Glo viability, 48 h; series mostly up to 45.8 µM; further: nearly all actives have a fitted effect of over 35% in size; further: potency means the concentration at half of the fitted maximal effect;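 on Viability: 100% = DMSO wells and 0% = empty wells on each plate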
Summary of the method: as §1

[10] = Quantitative highthroughput screen to assess conditional lethalithy of SEM cells grown in RPMI1640 with dialyzed fetal bovine serum (RPMI+ds) (AID 1963884); settings: SEM B-ALL cells, RPMI+dialyzed FBS, CellTiter-Glo viability, 48 h; series mostly up to 45.8 µM; further: nearly all actives have a fitted effect of over 35% in size; further: potency means the concentration at half of the fitted maximal effect;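 on Viability: 100% = DMSO control wells and 0% = empty wells without cells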
Summary of the method: as §1

[11] = Cellular viability qHTS for adrenocortical cancer (ACC) cell line NCI-H295R (AID 1963990); settings: CellTiter-Glo ATP luminescence, 48 h; series mostly up to 46.1 µM; further: nearly all actives have a fitted effect of over 60% in size; further: potency means the concentration at half of the fitted maximal effect
Summary of the method: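 Adrenocortical carcinoma cells, suspended at 300 000 cells/mL in serum-free DMEM plus ITS, rested overnight before pin transfer of compound. After two days' incubation, ATP-dependent luminescence was recorded and curve-fitted.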

[12] = Quantitative highthroughput screen to assess conditional lethalithy of P12 Ichikawa cells grown in Human Plasma-Like Medium with dialyzed fetal bovine serum (HPLM+ds) (AID 1963879); settings: ATP luminescence, 48 h; Potency: viability; series mostly up to 45.8 µM; further: nearly all actives have a fitted effect of over 35% in size
Summary of the method: as §1

CCC(C)N(C)C(=O)c1cc2ccccc2c(-c2ccccc2Cl)n1 (stereo not drawn)
active: Potency [1] 18.6 µM
inactive: Potency [2] | Potency [3] | Potency [4] | Potency [5] | Potency [6] | Potency [7] | activity (max response) [8] -6.79%

COCCOc1ccc2c(c1)ncn2-c1ccc2cccc(N3CCC(N)CC3)c2n1
active: Potency [1] 11.6 nM and 16.6 nM | Potency [2] 18.7 µM | Potency [3] 18.7 µM | Potency [9] 14.8 µM | Potency [7] 0.0935 µM | Potency [10] 0.0264 µM | Potency [8] 25.1 µM | Potency [11] 12.6 µM

Cc1cc(Nc2ncc3c(n2)N(C)C(=O)N(c2cc(NC(=O)c4cccc(C(F)(F)F)c4)ccc2C)C3)n(C)n1
active: Potency [1] 0.0295 µM | Potency [2] 1.66 µM | Potency [3] 1.18 µM | Potency [9] 1.18 µM | Potency [4] 11.8 µM | Potency [6] 0.469 µM | Potency [7] 0.372 µM | Potency [10] 0.372 µM | Potency [11] 1.26 µM

O=C(c1cncc(Br)c1)N1CCC(N2CCCC2)CC1
inactive: Potency [1] | Potency [2] | Potency [3] | Potency [12] | Potency [4] | Potency [5] | Potency [6] | Potency [10] | activity (max response) [8] 1.51% | Potency [11]

O=C(Nc1nc2ccccc2n1CCN1CCOCC1)c1cccc([N+](=O)[O-])c1
active: Potency [1] 2.63 µM
inactive: Potency [2] | Potency [3] | Potency [12] | Potency [5] | Potency [6] | Potency [7] | Potency [10] | activity (max response) [8] 3.94% | Potency [11]

c1cc(-c2sc(-c3ccncc3)c(-c3ccncc3)c2-c2ccncc2)ccn1
active: Potency [1] 18.6 µM | Potency [6] 2.96 µM | Potency [10] 2.64 µM
inactive: Potency [2] | Potency [3] | Potency [12] | Potency [4] | Potency [5] | activity (max response) [8] 2.5%

COc1ccc(-c2cc3nccn3c(Nc3ncccc3C(N)=O)n2)cc1OC
inactive: Potency [2] | Potency [3] | Potency [12] | Potency [4] | Potency [5] | activity (max response) [8] -18.6% | Potency [11]
active: Potency [1] 0.206 µM

CCNC(=O)c1cc2c(-c3cc(OCCN4CCCC4)c(Cl)cc3Cl)nc(N)nc2s1
active: Potency [1] 0.162 µM | Potency [2] 3.72 µM | Potency [3] 4.69 µM | Potency [9] 4.18 µM | Potency [6] 2.96 µM | Potency [10] 2.35 µM | Potency [8] 1.6 µM | Potency [11] 2.54 µM

Cc1cc([C@@H](C)Nc2ccccc2C(=O)O)c2nc(N3CCOCC3)cc(=O)n2c1
active: Potency [1] 7.08 µM and 5.25 µM | Potency [2] 13.6 µM | Potency [3] 12.1 µM | Potency [9] 8.55 µM | Potency [6] 13.6 µM | Potency [7] 10.8 µM | Potency [10] 9.59 µM

CC1(C)O[C@@H]2C[C@H]3[C@@H]4CCC5=CC(=O)C=C[C@]5(C)[C@@H]4[C@@H](O)C[C@]3(C)[C@]2(C(=O)CO)O1
inactive: Potency [1] | Potency [2] | Potency [3] | Potency [9] | activity (max response) [8] -5.21% | Potency [11]

CCS(=O)(=O)N1CC(CC#N)(n2cc(-c3ncnc4[nH]ccc34)cn2)C1
inactive: Potency [2] | Potency [3] | Potency [12] | Potency [4] | Potency [5]
active: Potency [1] 16.4 µM and 10.5 µM

CNc1nc(Nc2ccc(C(=O)N3CCOCC3)cc2OC)ncc1Cl
inactive: Potency [2] | Potency [3] | Potency [12] | Potency [4] | Potency [5] | activity (max response) [8] -6.87% | Potency [11]
active: Potency [1] 5.8 µM

O=C1NC(=O)C(c2ccccc2[N+](=O)[O-])=C1Nc1ccc(O)c(Cl)c1
active: Potency [1] 16.6 µM | Potency [2] 18.7 µM | Potency [3] 18.7 µM | Potency [4] 14.8 µM | Potency [6] 16.6 µM
inactive: activity (max response) [8] -17.3% | Potency [11]

Clc1ccc(COC(Cn2ccnc2)c2ccc(Cl)cc2Cl)c(Cl)c1 (stereo not drawn)
active: Potency [1] 11.8 µM | Potency [8] 17.8 µM | Potency [11] 10 µM
inactive: Potency [2] | Potency [3] | Potency [9] | Potency [6]

CN1CCN(C2=Nc3cc(Cl)ccc3Nc3ccccc32)CC1
inactive: Potency [1] | Potency [2] | Potency [3] | Potency [12] | Potency [4] | Potency [5] | activity (max response) [8] -14.9%

O=C(O)CCc1ccc(NCc2cccc(Oc3ccccc3)c2)cc1
inactive: Potency [2] | Potency [3] | Potency [9] | Potency [4] | Potency [7] | Potency [11]
active: Potency [1] 16.4 µM

C[C@H](c1ccc(F)cc1CCCC(=O)O)N(c1cc(F)ccc1F)S(=O)(=O)c1ccc(Cl)cc1
inactive: Potency [2] | Potency [3] | Potency [12] | Potency [4] | activity (max response) [8] -23.1% | Potency [11]
active: Potency [1] 18.6 µM

COc1cc2c(cc1OC)CN(CCc1ccc(NC(=O)c3cc(OC)c(OC)cc3NC(=O)c3cnc4ccccc4c3)cc1)CC2
inactive: Potency [1] | Potency [2] | Potency [3] | Potency [9] | activity (max response) [8] -4.36% | Potency [11]
